High-throughput results (PubChem BioAssay)
JMJD2A Tudor: qHTS Assay for Inhibitors of JMJD2A-Tudor Domain. Lysine-specific demethylase 4A (Homo sapiens), O75164. AlphaScreen JMJD2A-Tudor / H3K4me3 peptide binding. Potency, µM (top dose mostly 114 µM), for the others: top-dose activity change, negative = inhibition, usual class: inhibitors. 390,000 tested, 4.4% active. AID 504339, 2011; also: % is scaled to controls: 0 for no effect and ±100 for the full control effect; nearly all actives have a fitted effect of over 50% in size
HP1b chromo inh: HTS for Inhibitors of HP1-beta Chromodomain Interactions with Methylated Histone Tails | 390,000 tested, 0.56% active | AlphaScreen HP1-beta / biotin-H3K9me3 peptide binding | Potency, µM (series often up to 114 µM), for the others: at the top dose activity change, negative = inhibition, hits mostly inhibitors; also: nearly all actives have a fitted effect of over 70% in size
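AlphaScreen: HP1-beta (50 nM) preformed 30 min with biotin-H3(1-18)K9me3 peptide (50 nM) in PBS pH 7.4, 0.01% Tween-20. Compound added for 30 min at RT, then streptavidin donor/nickel chelate acceptor beads (10 ug/mL) for 30 min.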
VDR inh: Inhibitors of the vitamin D receptor (VDR): qHTS | Vitamin D3 receptor (Homo sapiens), P11473 | VDR-SRC2-3 peptide fluorescence polarization, 2 h | Potency, µM, without a hit: max response, negative = inhibition, usual class: inhibitors | 400,000 tested, 0.93% active; also: % is scaled to controls: 0 for no effect and ±100 for the full control effect
Target sequence (P11473 whole entry, looked up): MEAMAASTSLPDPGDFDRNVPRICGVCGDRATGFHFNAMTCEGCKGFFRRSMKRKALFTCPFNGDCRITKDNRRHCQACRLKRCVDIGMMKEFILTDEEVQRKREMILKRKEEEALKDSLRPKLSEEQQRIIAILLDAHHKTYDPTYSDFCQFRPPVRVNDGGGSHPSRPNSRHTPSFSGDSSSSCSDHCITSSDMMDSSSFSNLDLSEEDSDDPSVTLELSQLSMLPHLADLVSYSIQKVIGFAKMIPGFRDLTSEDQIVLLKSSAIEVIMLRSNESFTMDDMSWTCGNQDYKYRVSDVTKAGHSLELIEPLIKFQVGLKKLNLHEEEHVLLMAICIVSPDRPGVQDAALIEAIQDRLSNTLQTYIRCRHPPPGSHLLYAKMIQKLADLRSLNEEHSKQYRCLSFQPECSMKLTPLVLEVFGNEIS
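Inhibition of the VDR/SRC2-3 peptide interaction is quantified by fluorescence polarization. Compounds (23 nl, pintool) incubate with the reagents for 2 hours at ambient room temperature.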
BAZ2B inh: qHTS Assay for Inhibitors of BAZ2B; Potency, µM (titrated, usually from 114 µM), inactives show top-dose activity change, negative = inhibition, most hits filed as inhibitors; AID 504333, 2011; 360,000 tested, 4.4% active; Bromodomain adjacent to zinc finger domain protein 2B (Homo sapiens), Q9UIF8; AlphaScreen BAZ2B-H3K14Ac peptide displacement; also: % is scaled to controls: 0 for no effect and ±100 for the full control effect; nearly all actives have a fitted effect of over 60% in size
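Complex of BAZ2B and biotin-H3K14Ac (50 nM apiece) forms over 30 min at RT, then faces library compounds up to 110 uM for another 30 min; AlphaScreen beads added, 20 min dark incubation, luminescence read.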
PLK1 PBD block: qHTS for Inhibitors of PLK1-PDB (polo-like kinase 1 - polo-box domain): Primary Screen | Serine/threonine-protein kinase PLK1 (Homo sapiens), P53350 | Plk1 PBD binding of FITC phosphopeptide, fluorescence polarization | Potency, µM, inactives show max response, negative = inhibition, most hits filed as inhibitors | 360,000 tested, 2.8% active | AID 720504, 2013; also: series mostly up to about 57 µM; % is scaled to controls: 0 for no effect and ±100 for the full control effect; nearly all actives have a fitted effect of over 65% in size
L3MBTL1 block: qHTS Assay for the Inhibitors of L3MBTL1; AlphaScreen L3MBTL1–H3K9me1 peptide binding; Potency, µM (titrated, usually from 57.1 µM), without a hit: top-dose activity, negative = inhibition, usual class: inhibitors; 230,000 tested, 0.66% active; AID 485360, 2010; also: % is scaled to controls: 0 for no effect and ±100 for the full control effect; nearly all actives have a fitted effect of over 60% in size
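Displacement of a biotinylated histone H3(1-15) peptide monomethylated at Lys9 (75 nM) from L3MBTL1 (50 nM) was measured by AlphaScreen after a 30 min room-temperature compound incubation; cefsulodin titration served as intraplate control.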
* = called active by the depositor; ? = inconclusive; . = no result shown; [ ] = another dose, or the depositor's remark. The list is not random: actives were taken first. Their share in the collection is about 6.9%. Calls follow the shape of the dose curve; as a rule, active = well fitted curve in the direction sought with a large enough effect; inconclusive = small, poorly fitted or top-dose-only effect, or another doubt; inactive = no such curve, though single readings can be large; an effect the other way counts as inactive or inconclusive. Potency is read from the fitted curve at half-maximal effect.

SMILES | JMJD2A Tudor | HP1b chromo inh | VDR inh | BAZ2B inh | PLK1 PBD block | L3MBTL1 block
Oc1c(CN2CCCCC2)ccc2cccnc12 | 20µM* | 15% | 7% | . | -9% | .
CCN(CC(=O)NCc1ccccn1)S(=O)(=O)c1ccc(Cl)cc1 | -5% | 6% | ? | 0% | 27µM* | 9%[11.4 µM]
Cc1nc(-n2[nH]c3c(c2=O)CCCC3)[nH]c(=O)c1Cc1ccccc1 | ? | -5% | -8% | ? | 8% | ?
CCN1C(=NCCc2c[nH]c3ccccc23)N[C@@H](c2ccccc2)C(C(=O)OC)=C1C | . | . | . | -38% | . | .
CNC1=C(N(C(C)=O)c2ccc(Br)cc2)C(=O)c2ccccc2C1=O | -23% | -10% | -4% | ? | -8% | -10%
CCCN1CCN(c2ncnc3sc(C(=O)Nc4ccc(N(CC)CC)cc4C)c(C)c23)CC1 | 50µM* | ? | 21% | 28µM* | . | .
COc1cc(CN2CCN(c3ccccc3C)CC2)cc([N+](=O)[O-])c1O | 4µM* | ? | -12% | ? | -3% | -13%
CCOC(=O)c1c(NC(=O)Cn2cnc([N+](=O)[O-])n2)sc(C)c1C | -1% | -9% | -10% | -2% | 24µM* | .
COCC(=O)Nc1sc2c(c1C(=O)OC)CCCC2 | -19% | 10% | 1% | -5% | 2% | 10%
O=C(Nc1ccccc1)c1ccc(-n2nncc2-c2ccccc2)cc1 | 7%[57.1 µM] | 6%[57 µM] | 61% | . | . | .
CCN(CC)c1ccc(/C=C(\C#N)C(N)=O)cc1 | 1% | 13% | 5% | -25% | 18% | 0%
COc1ccc(/C=C/C(=O)Oc2cc(C)[nH]c(=O)c2[N+](=O)[O-])cc1OC | 32µM* | 13% | 19% | 4% | -4% | .
C=CCn1c(SCC(=O)c2cccs2)nnc1-c1cccc(OC)c1 | 89µM* | 26% | -28% | 0% | -26% | .
Cc1cccc(-n2nc(C)c3c(C(=O)O)cc(-c4cccs4)nc32)c1 | -3% | 34% | -7% | 4% | ? | 15%
O=C(Nc1ccc(NC(=O)C2CC2)nc1)c1ccccn1 | 45µM* | 17% | ? | ? | -14% | 9%
Cc1cc(C)c(OCCN(C)Cc2ccccc2)c(Br)c1 | 0% | 54% | -5% | 6% | 3% | 10%
O=C(O)CSc1cc(C(=O)c2cc(F)ccc2O)cn2c(=O)c3c(-c4ccccc4)csc3nc12 | 56µM* | 0%[57 µM] | -14% | 56µM* | ? | ?
CCc1nnc2n1N=C(c1ccc(Br)cc1)CS2 | -8% | 22% | 3% | -9% | -13% | .
CSc1ccccc1NC(=O)c1noc2c1CCC2 | 50µM* | 50µM* | -16% | 40µM* | ? | 14µM*
COc1ccc2c(c1)O[C@H](c1ccc3c(c1)OCO3)[C@@H](OC(=O)Nc1ccc(C)c(Br)c1)C2=O | . | . | 0% | . | . | .
Cc1cccc(-c2cc3nc(C)cc(NCCCn4ccnc4)n3n2)c1 | -23%[11.4 µM] | -13% | 3% | 18µM* | 24µM* | .
CC(=NNC(=S)Nc1ccc(C)cc1)c1ccccn1 | 79µM* | ? | -26% | . | -9% | .
Cc1oc(C)c2c(=O)cc(-c3ccc4c(c3)OCO4)cc(OC(=O)c3ccccc3Br)c12 | ? | -16% | -2% | ? | . | .
